Source: PubChem BioAssay (NCI)
Compounds without any hit were thinned out: in the full panel of roughly 79,000, 15% have a hit. Activity calls are given as the source filed them. No stated cut-off is given here; in the data, active means growth inhibition above about 70%; inactive means the rest.

Experiments:
[1] = NCI Yeast Anticancer Drug Screen. Data for the wt1 strain (AID 149);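 further: 0% = growth of vehicle-treated wt1 cultures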; conditions: S. cerevisiae wt1 strain (SPY 50644) growth inhibition, stronger effect = higher value
How it was run: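 Growth inhibition read against vehicle controls after compound exposure of the wt1 yeast strain.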

[2] = NCI Yeast Anticancer Drug Screen. Data for the rad50EPP+ strain (AID 151);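 further: 0% = growth of vehicle-treated control cultures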; conditions: S. cerevisiae rad50 mutant strain, stronger effect = higher value
How it was run: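 Read-out is yeast growth inhibition relative to vehicle; cells used were the rad50EPP+ strain.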

[3] = NCI Yeast Anticancer Drug Screen. Data for the mgt1 strain (AID 153); conditions: S. cerevisiae mgt1 mutant growth inhibition, stronger effect = higher value
How it was run: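 Measured: inhibition of mgt1 yeast growth by compound, normalized to vehicle-treated cultures.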

[4] = NCI Yeast Anticancer Drug Screen. Data for the rad50 strain (AID 155);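 further: 0% = growth of vehicle-only cultures of the same strain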; conditions: S. cerevisiae rad50 strain growth inhibition, stronger effect = higher value
How it was run: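 Readout: growth inhibition relative to vehicle-treated cultures. Compound exposure was carried out in a genetically defined yeast strain deficient in DNA damage repair.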

[5] = NCI Yeast Anticancer Drug Screen. Data for the mec2-1 strain (AID 157); conditions: S. cerevisiae mec2-1 strain, stronger effect = higher value
How it was run: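 Using mec2-1 yeast: add compound, measure growth, express inhibition versus vehicle-treated cultures.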

[6] = NCI Yeast Anticancer Drug Screen. Data for the rad14 strain (AID 159);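 further: 0% = growth of vehicle-treated control cultures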; conditions: S. cerevisiae rad14 strain growth inhibition, stronger effect = higher value
How it was run: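 Growth inhibition vs vehicle controls; genetically altered yeast strain (DNA damage repair defect) treated with test compounds.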

[7] = NCI Yeast Anticancer Drug Screen. Data for the sgs1 mgt1 strain (AID 161);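 further: 0% = growth of cultures given vehicle only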; conditions: S. cerevisiae sgs1 mgt1 strain, stronger effect = higher value
How it was run: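 Growth of a repair-deficient yeast mutant was monitored after compound treatment and expressed as inhibition relative to vehicle-treated cultures.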

[8] = NCI Yeast Anticancer Drug Screen. Data for the CLN2oe strain (AID 163);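 further: 0% = growth of vehicle-only control cultures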; conditions: S. cerevisiae CLN2oe strain, stronger effect = higher value
How it was run: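 Whole-cell yeast growth assay. A strain engineered for altered cell-cycle control received compound, and inhibition relative to vehicle-treated cultures was recorded.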

[9] = NCI Yeast Anticancer Drug Screen. Data for the cln2 rad14 strain (AID 165);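 further: 0% = growth equal to vehicle treated cultures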; conditions: S. cerevisiae cln2 rad14 strain, stronger effect = higher value
How it was run: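 Yeast strain cln2 rad14, bearing defects in cell cycle control and DNA repair, serves as the test system; values reflect growth inhibition compared with vehicle.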

[10] = NCI Yeast Anticancer Drug Screen. Data for the bub3 strain (AID 167); conditions: S. cerevisiae bub3 mutant strain, stronger effect = higher value
How it was run: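 Readout: yeast growth inhibition, expressed relative to vehicle-only wells. The test organism is a mutant strain from a panel with lesions in DNA repair or checkpoint genes.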

[11] = NCI Yeast Anticancer Drug Screen. Data for the wt2 strain (AID 169);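 further: 0% = growth of vehicle-treated yeast cultures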; conditions: S. cerevisiae wt2 strain growth inhibition, stronger effect = higher value
How it was run: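 Treated yeast vs. vehicle-treated yeast: growth inhibition determined.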

[12] = NCI Yeast Anticancer Drug Screen. Data for the mlh1 strain (AID 171);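 further: 0% = growth of vehicle-treated control cultures of the same strain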; conditions: S. cerevisiae mlh1 strain growth inhibition, stronger effect = higher value
How it was run: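 A yeast strain with a defined genetic lesion serves as the test organism. Cultures receive compound or vehicle, and growth is measured.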

[13] = NCI Yeast Anticancer Drug Screen. Data for the sgs1 strain (AID 173);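 further: 0% = growth of vehicle-only control cultures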; conditions: S. cerevisiae sgs1 mutant, stronger effect = higher value
How it was run: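 A genetically defined yeast mutant is incubated with the test compound, and its growth is compared to that of the same strain given vehicle.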

[14] = NCI Yeast Anticancer Drug Screen. Data for the mlh1 rad18 strain (AID 175); conditions: S. cerevisiae mlh1 rad18 strain growth inhibition, stronger effect = higher value
How it was run: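 Steps: expose repair-defective yeast to compound; measure growth; express inhibition against vehicle-treated controls.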

[15] = NCI Yeast Anticancer Drug Screen. Data for the rad52 strain (AID 147);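 further: 0% = growth of vehicle-treated control cultures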; conditions: S. cerevisiae rad52 mutant growth inhibition, stronger effect = higher value
How it was run: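 Here a repair-compromised yeast strain receives each compound; its growth is then quantified and normalised to vehicle-only controls.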

[16] = NCI Yeast Anticancer Drug Screen. Data for the rad18 strain (AID 177); conditions: S. cerevisiae rad18 mutant growth inhibition, stronger effect = higher value
How it was run: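 Measured value is growth inhibition of a yeast strain bearing a DNA repair alteration, referenced to vehicle-treated cells.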

[17] = at 5.0 µM (retest, dose inferred, filed as 0.5)
[18] = at 50.0 µM (retest, dose inferred, filed as 5.0)

Measured: growth inhibition

CN(N=O)C(=O)NNC(=O)N(C)N=O
active: [2]; at 33.0 µM 93% | [2]; at 100.0 µM 95% | [3]; at 33.0 µM 88% | [3]; at 100.0 µM 96% | [4]; at 33.0 µM 92% | [4]; [18] 95% | [4]; at 50.0 µM 94.9% | [4]; at 100.0 µM 96% | [5]; [18] 85% | [5]; at 100.0 µM 96% | [7]; [17] 74% | [7]; [18] 96% | [7]; at 50.0 µM 91.6% | [13]; at 33.0 µM 81% | [13]; at 100.0 µM 91% | [14]; [18] 89%
inactive: [1]; at 1.2 µM 0% | [1]; at 3.7 µM 1% | [1]; at 11.0 µM 5% | [1]; at 33.0 µM 16% | [1]; at 100.0 µM 38% | [2]; at 1.2 µM 3% | [2]; at 3.7 µM 16% | [2]; at 11.0 µM 62% | [3]; at 1.2 µM 9% | [3]; at 3.7 µM 28% | [3]; at 11.0 µM 51% | [4]; at 1.2 µM 6% | [4]; at 3.7 µM 23% | [4]; [17] 21% | [4]; at 11.0 µM 56% | [5]; at 1.2 µM -2% | [5]; at 3.7 µM 3% | [5]; [17] 10% | [5]; at 11.0 µM 22% | [5]; at 33.0 µM 61% | [5]; at 50.0 µM 38.2% | [6]; at 1.2 µM -2% | [6]; at 3.7 µM 18% | [6]; at 11.0 µM 5% | [6]; at 33.0 µM 22% | [6]; at 100.0 µM 57% | [8]; at 1.2 µM -5% | [8]; at 3.7 µM -4% | [8]; at 11.0 µM -7% | [8]; at 33.0 µM 11% | [8]; at 100.0 µM 41% | [9]; [17] -32% | [9]; [18] 18% | [9]; at 50.0 µM 11.7% | [10]; at 1.2 µM -9% | [10]; at 3.7 µM 5% | [10]; [17] -11% | [10]; at 11.0 µM -6% | [10]; at 33.0 µM 15% | [10]; [18] 27% | [10]; at 50.0 µM 1.9% | [10]; at 100.0 µM 39% | [11]; at 1.2 µM -3% | [11]; at 3.7 µM -2% | [11]; at 11.0 µM 1% | [11]; at 33.0 µM 16% | [11]; at 100.0 µM 49% | [12]; at 1.2 µM -1% | [12]; at 3.7 µM -3% | [12]; at 11.0 µM 7% | [12]; at 33.0 µM 31% | [12]; at 100.0 µM 68% | [13]; at 1.2 µM 11% | [13]; at 3.7 µM 26% | [13]; at 11.0 µM 52% | [14]; [17] 6% | [14]; at 50.0 µM 67%

CC[PH+](CC)CC.CC[PH+](CC)CC.[Au]
inactive: [15]; at 1.2 µM 16% | [15]; at 3.7 µM 21% | [15]; at 11.0 µM 33% | [2]; at 1.2 µM 27% | [2]; at 3.7 µM 39% | [2]; at 11.0 µM 40% | [2]; at 33.0 µM 60% | [3]; at 1.2 µM 16% | [3]; at 3.7 µM 21% | [3]; at 11.0 µM 28% | [3]; at 33.0 µM 46% | [4]; at 1.2 µM 24% | [4]; at 3.7 µM 39% | [4]; [17] 22% | [4]; at 11.0 µM 50% | [5]; at 1.2 µM 14% | [5]; at 3.7 µM 24% | [5]; [17] 52% | [5]; at 11.0 µM 55% | [6]; at 1.2 µM 15% | [6]; at 3.7 µM 30% | [6]; at 11.0 µM 34% | [7]; [17] -11% | [8]; at 1.2 µM 2% | [8]; at 3.7 µM 20% | [8]; at 11.0 µM 23% | [8]; at 33.0 µM 54% | [9]; [17] 27% | [10]; at 1.2 µM 8% | [10]; at 3.7 µM 16% | [10]; [17] -25% | [10]; at 11.0 µM 21% | [11]; at 1.2 µM -13% | [11]; at 3.7 µM -9% | [11]; at 11.0 µM 21% | [13]; at 1.2 µM 28% | [13]; at 3.7 µM 39% | [13]; at 11.0 µM 41% | [14]; [17] 34% | [16]; at 1.2 µM 12% | [16]; at 3.7 µM 16% | [16]; at 11.0 µM 32%
active: [15]; at 33.0 µM 80% | [15]; at 100.0 µM 99% | [2]; at 100.0 µM 97% | [3]; at 100.0 µM 98% | [4]; at 33.0 µM 92% | [4]; [18] 95% | [4]; at 50.0 µM 89.2% | [4]; at 100.0 µM 99% | [5]; at 33.0 µM 90% | [5]; [18] 99% | [5]; at 50.0 µM 94.2% | [5]; at 100.0 µM 98% | [6]; at 33.0 µM 86% | [6]; at 100.0 µM 99% | [7]; [18] 94% | [7]; at 50.0 µM 89.4% | [8]; at 100.0 µM 97% | [9]; [18] 93% | [9]; at 50.0 µM 89.2% | [10]; at 33.0 µM 79% | [10]; [18] 97% | [10]; at 50.0 µM 89.3% | [10]; at 100.0 µM 98% | [11]; at 33.0 µM 98% | [11]; at 100.0 µM 99% | [13]; at 33.0 µM 90% | [13]; at 100.0 µM 99% | [14]; [18] 98% | [14]; at 50.0 µM 89% | [16]; at 33.0 µM 92% | [16]; at 100.0 µM 98%
